Screens deposited in PubChem BioAssay by several laboratories.
CHOP inh: inhibitors of CHOP promoter induction, primary screen, cell-based, unfolded protein response, luciferase reporter | CHO-K1 CHOP-promoter luciferase, tunicamycin-induced, 15-18 h | inhibition, % at 10 µM | 220,000 tested, 3.8% active | AID 2732, 2010;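 active means compounds that reduced the stress-induced luciferase reporter signal by more than about 70% of percent inhibition, limit read from the data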;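 further: 0% = tunicamycin plus vehicle and 100% = wells without tunicamycin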
WT yeast gro inh: growth inhibition of WT strain, primary screen, mitochondrial fusion inhibitor project, WT and mutant strains, chemical genetic. mitochondrial fusion phenotypic screen. inhibition, % at 10 µM. 190,000 tested, 2.1% active; in the data active means inhibition above about 58%; tested in S. cerevisiae
RAM inhibit: inhibitors of the yeast RAM network, primary screen, dse1pr::URA3 reporter, 5-FOA selection; S. cerevisiae dse1pr::URA3 reporter, 5-FOA growth OD615, 2 d; analog-sensitive cbk1-as2 kinase mutant strain; inhibition, % at 50 µM; 190,000 tested, 1.8% active; AID 868, 2007;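 active means inhibition above a set limit, 3 SD over mean compound inhibition, cut at about 8.4% in these data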;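 further: 0% = DMSO-only wells with no growth and 100% = 10 µM 1-NA-PP1 full growth; inhibition rescues growth on 5-FOA so higher OD means more RAM inhibition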
L major viab: Leishmania major promastigote growth inhibition, primary screen. Leishmania major promastigotes, resazurin fluorescence viability. inhibition, % at 10 µM. 200,000 tested, 9% active; in the data active means inhibition above about 50%;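 further: promastigotes grown with compound for 44 hours at 28 °C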
CHOP confirm: retest of CHOP induction inhibitors, confirmation, cell-based. CHO-CHOP promoter luciferase reporter, tunicamycin-induced, luminescence. shares compounds with CHOP inh. 2,100 tested, 45% active. inhibition, % at 10 µM;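 active means mean of three repeat readings of reporter signal inhibition above a set limit, cut at about 70% in these data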;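 further: 0% = tunicamycin plus vehicle and 100% = wells lacking tunicamycin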
Numbers without * were called inactive; / = no result given. Only some compounds are listed: those with a hit (about 13% of all), similar ones and a draw of the others.

SMILES	CHOP inh	WT yeast gro inh	RAM inhibit	L major viab	CHOP confirm
Cc1cc(NC(=O)CN2CC(C)OC(C)C2)n(-c2nc3ccccc3s2)n1 (stereo unspecified)	61	-18	1	13	/
COc1ccc(-c2[nH]ncc2/C=C(/C#N)C(=O)NC2CCCCCC2)cc1	99*	19	3	32	82*
COc1cc(S(=O)(=O)Nc2cc(C)cc(C)c2)ccc1F	-1	-1	-1	9	/
Cc1ccc(Cl)cc1NC1=C/C(=N\S(=O)(=O)c2cccs2)c2ccccc2C1=O	109*	96*	6	100*	116*
COC(=O)c1c(NC(=O)Nc2ccc(Cl)cc2)sc(C)c1C	100*	-11	3	-4	99*
CCC1(c2ccc(F)cc2)NC(=O)N(CC(=O)Nc2ccc(-c3nc4ccc(C)cc4s3)cc2)C1=O (stereo unspecified)	101*	10	3	8	74*
Cc1ccc(O)c(-c2cc(C(=O)Nc3ccc(S(=O)(=O)N4CC(C)OC(C)C4)cc3)[nH]n2)c1 (stereo unspecified)	99*	4	8.9*	-2	33
Cc1cccc(-c2onc3ccc(C4(C)OCCO4)cc23)c1	106*	15	2	2	32
CCOc1cc(NC(=S)NCC(C)C)c(OCC)cc1NC(=O)c1cccs1	100*	16	4	-2	100*
CCOc1ccc(C(=O)Nc2ccc(NC(=O)c3ccco3)c(Cl)c2)cc1Cl	101*	1	4	-3	60
CC(C)=CCc1c(O)ccc(C(=O)Cc2ccccc2)c1O	106*	81*	2	13	6
COc1ccccc1Nc1ccncc1[N+](=O)[O-]	-7	-18	0	1	/
COCC(C)NCC(=O)NC(C)CCc1ccccc1 (stereo unspecified)	13	-1	1	1	/
Cc1ccccc1-c1nc2cc(N)ccc2o1	11	2	0	6	/
CCOC(=O)C1=C(C)NC(=O)NC1c1ccc(-c2ccc(Cl)cc2)o1 (stereo unspecified)	45	-16	3	13	/
CSc1nc2cc(C)nn2c(-c2ccccc2Cl)c1C#N	-28	/	/	/	/
O=C(Cn1ncc2c3ccccc3n(Cc3ccccc3)c2c1=O)NCc1ccco1	96*	/	/	/	16
O=C(O)c1ccccc1N/N=C/C1=C(N2CCOCC2)C(=C\c2ccccc2)/CC1	17	/	/	/	/
C=CCOc1ccc(/C=C2\SC(=Nc3cccnc3)NC2=O)cc1	101*	/	/	/	-3
CN(c1cccc(NC(=O)CN(c2cccc(F)c2)S(C)(=O)=O)c1)S(C)(=O)=O	-2	-9	1	-9	/
CS(=O)(=O)N1N=C(c2ccco2)CC1c1ccc(Cl)cc1 (stereo unspecified)	14	-38	1	-6	/
Cc1sc(-c2ccncc2)nc1OC(=O)c1cc(Cl)cc(Cl)c1	104*	-12	2	-5	63
O=C(N=Nc1c(O)[nH]c2ccccc12)c1cccc(S(=O)(=O)N2CCCCC2)c1	97*	-12	4	61*	-27
CCC(=O)N1N=C(c2c(-c3ccccc3)c3cc(Cl)ccc3[nH]c2=O)CC1c1ccco1 (stereo unspecified)	103*	16	2	19	116*
COc1ccc(C(=O)c2nccc3ccccc23)cc1	10	-18	-1	0	/
SMILES	CHOP inh	WT yeast gro inh	RAM inhibit	L major viab	CHOP confirm
CC(c1ccccc1)N(NC(=O)C(O)(c1ccccc1)c1ccccc1)C(=O)c1ccccc1 (stereo unspecified)	17	0	4	28	/
COc1ccc(F)cc1C(=O)C1CCCN(Cc2ccc(Oc3ncccn3)cc2)C1 (stereo unspecified)	-16	-2	1	21	/
COc1ccccc1N1CCN(C2CC(=O)N(C)C2=O)CC1 (stereo unspecified)	21	-12	1	3	/
Cc1cc(-c2nnc(CSc3nnc(NC(=O)c4ccc(C(C)(C)C)cc4)s3)o2)ccc1[N+](=O)[O-]	35	/	/	/	/
COc1ccccc1CNC(=O)CSc1ccc(-c2cccc([N+](=O)[O-])c2)nn1	7	11	4	45	/
O=C(Nc1ccc(Br)c(C(F)(F)F)c1)c1ccc(C(F)(F)F)cc1	102*	/	/	/	98*
O=C(/C=C\c1cn(-c2ccccc2)nc1-c1ccccc1)Nc1nccs1	108*	10	6	-4	105*
N=c1sccn1CC(=O)Nc1cccc(Oc2ccccc2)c1	23	17	0	10	/
COc1cc(/C=C(\C#N)c2nc3ccccc3[nH]2)cc(OC)c1O	-17	3	0	8	/
